Our source for the growth inhibition values is PubChem BioAssay (NCI).

This is part of a sample that, as a whole, favours compounds with a hit. Of some 79,000 tested, about 15% had one in any assay. A number with no mark means an inactive call. Active and inactive are the calls of the source. Cut-off read from the data, not from the text of the source: active = growth inhibition above about 70%; inactive = the rest. Residues, ends and D or L forms follow the SMILES beside them. *: point of attachment. Fmoc = O=C(OCC1c2ccccc2-c2ccccc21)*; Boc = CC(C)(C)OC(=O)*

The assay in a line: NCI Yeast Anticancer Drug Screen. Data for the mlh1 strain (AID 171).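 Note: 0% = growth of vehicle-treated control cultures of the same strain.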 Particulars: S. cerevisiae mlh1 strain growth inhibition, stronger effect = higher value. Here is the method:
Growth inhibition of yeast strains with defined genetic alterations is measured as a screen for potential anti-cancer activity. Selected strains with alterations in DNA damage repair or cell cycle control were exposed to compounds and growth inhibition was measured relative to vehicle treated controls. The strain used in this assay is mlh1

Consider `C/C(=N/NC(=S)Nc1ccccc1C)c1ccccn1`, for which the growth inhibition is -6% (at 1.2 µM); -7% (at 3.7 µM); -5% (at 11.0 µM); -9% (at 33.0 µM); -6% (at 100.0 µM).
In the case of `Cc1cccc2c(Cl)c3cccc(C)c3nc12`, the growth inhibition (at 1.2 µM) is -3%; the growth inhibition (at 3.7 µM) is -2%; the growth inhibition (at 11.0 µM) is 3%; the growth inhibition (at 33.0 µM) was 12%; the growth inhibition (at 100.0 µM) is 12%.
With `CC(C)(C)OC(=O)NCCCCC(NC(=O)C(Cc1c[nH]c2ccccc12)NC(=O)OCC1c2ccccc2-c2ccccc21)C(=O)O` (stereo not given) (Fmoc-Trp-Lys(Boc)-OH; configuration not given here), the growth inhibition was -1% (at 1.2 µM); -1% (at 3.7 µM); -2% (at 11.0 µM); 10% (at 33.0 µM); 70% (active) (at 100.0 µM).
On to `NC(=O)NC1C(c2ccccc2)=C1c1ccccc1`, for which the growth inhibition was -7% (at 1.2 µM); -4% (at 3.7 µM); 14% (at 11.0 µM); 17% (at 33.0 µM); 51% (at 100.0 µM).
`O=Cc1ccccc1C=O`: the growth inhibition reads like this: (at 1.2 µM) -6%; (at 3.7 µM) -5%; (at 11.0 µM) 1%; (at 33.0 µM) 36%; (at 100.0 µM) 84% (active).
Regarding `O=C1CSC(c2ccccc2)N1c1ccc(-c2ccc(-n3c(-c4ccccc4)nc4ccccc4c3=O)cc2)cc1` (stereo not given), the growth inhibition (at 1.2 µM) was -1%; the growth inhibition (at 3.7 µM) was -2%; the growth inhibition (at 11.0 µM) is -1%; the growth inhibition (at 33.0 µM) is 14%; the growth inhibition (at 100.0 µM) is 54%.
Consider `CCC[CH2][Sn]([CH2]CCC)([CH2]CCC)/[C](=C/[Si](C)(C)c1ccccc1)c1ccc2c(c1)OCO2`, for which the growth inhibition (at 1.2 µM) was 7%; the growth inhibition (at 3.7 µM) is 47%; the growth inhibition (at 11.0 µM) is 93% (active); the growth inhibition (at 33.0 µM) is 92% (active); the growth inhibition (at 100.0 µM) is 91% (active).
Consider `Cc1cc(C)c2[s+]snc2c1`, for which the growth inhibition (at 1.2 µM) is 1%; the growth inhibition (at 3.7 µM) is 1%; the growth inhibition (at 11.0 µM) was 0%; the growth inhibition (at 33.0 µM) was 4%; the growth inhibition (at 100.0 µM) is 19%.
